beta cell repl = inducers of beta-cell replication in MIN6 cells. MIN6 cells proliferation, ATPlite luminescence, 48 h; cells starved in 0.2% serum; 100% = growth in 10% serum. proliferation, % at 10 µM. 330,000 tested, 0.29% active. AID 2380;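 active = compounds whose signal lies at least 3.5 SD above the mean of all wells on their plate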;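 also: 0% = DMSO-treated cells in low-serum medium and 100% = 10% serum control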
Platelet DG rel = modulates dense granule release in human platelets. human platelet-rich plasma, SFLLRN dense granule ATP release, luminescence. inhibition, %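 (compounds screened at 7.5 µM in platelet-rich plasma)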. 300,000 tested, 0.22% active. AID 1663;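 active = mean replicate score, as percent of positive control, at or above 50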
GRK2 aptamer HTS = inhibitors of human GRK2 displacing RNA aptamer. P25098. bead flow cytometry, FAM-aptamer displacement from GRK2. inhibition of aptamer binding, % at 10 µM. 330,000 tested, 0.59% active;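 active = inhibition of aptamer binding above 40%, roughly 3 SD of noise, on plates passing a quality check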;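 also: median bead fluorescence of bound FAM aptamer so fluorescent compounds give negative values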
Target sequence (P25098 whole entry, looked up): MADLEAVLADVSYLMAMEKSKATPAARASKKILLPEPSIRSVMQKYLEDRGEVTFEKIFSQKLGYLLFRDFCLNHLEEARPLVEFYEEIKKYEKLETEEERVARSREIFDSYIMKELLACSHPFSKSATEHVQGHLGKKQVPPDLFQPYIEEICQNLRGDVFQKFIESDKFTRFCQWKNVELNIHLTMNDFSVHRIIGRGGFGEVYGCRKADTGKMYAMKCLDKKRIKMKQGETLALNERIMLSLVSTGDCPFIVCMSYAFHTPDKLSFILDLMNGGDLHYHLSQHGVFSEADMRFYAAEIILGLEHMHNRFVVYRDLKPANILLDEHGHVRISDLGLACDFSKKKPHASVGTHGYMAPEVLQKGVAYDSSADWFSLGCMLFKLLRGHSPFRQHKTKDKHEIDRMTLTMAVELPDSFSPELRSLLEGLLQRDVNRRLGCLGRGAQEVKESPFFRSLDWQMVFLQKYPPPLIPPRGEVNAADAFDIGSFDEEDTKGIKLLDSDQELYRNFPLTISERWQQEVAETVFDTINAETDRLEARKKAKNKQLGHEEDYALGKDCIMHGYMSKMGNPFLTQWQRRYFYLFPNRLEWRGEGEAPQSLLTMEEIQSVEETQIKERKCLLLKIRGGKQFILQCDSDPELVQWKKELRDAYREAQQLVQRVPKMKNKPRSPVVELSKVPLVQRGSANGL
NTR1 agonist = activates human neurotensin receptor 1; P30989; NTR1-U2OS beta-arrestin-GFP spot imaging, agonist mode; activation, % at 20 µM; 330,000 tested, 0.17% active;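 active = activation at or above 40% of the spot to cytoplasm intensity ratio, with at least 20 cells analyzed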;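 also: 0% = DMSO without peptide and 100% = 100 nM NTR1 peptide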
GRK2 CP1 = confirmation of human GRK2 inhibitors displacing RNA aptamer; shares compounds with GRK2 aptamer HTS; bead-bound GRK2, FAM-aptamer displacement, flow cytometry; aptamer displacement, % at 10 µM; 2,000 tested, 4% active;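 active = aptamer displacement above 40%, near three times the noise of non-fluorescent compounds, on plates passing quality checks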;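 also: negative values mostly reflect intrinsic compound fluorescence rather than true enhancement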
FAM quench CP1 = counter-screen for GRK2 aptamer inhibitors: fluorescent aptamer quenchers; shares compounds with GRK2 aptamer HTS; Carboxyfluorescein RNA aptamer on beads, flow cytometry quenching; hits give low values; fluorescence response (% of DMSO), % at 10 µM; 2,000 tested, under 10 active;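 active = compounds that quench the bead-bound fluorescent RNA probe, cutting fluorescence to under half of the solvent control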;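 also: counterscreen run without GRK2 so only probe quenching by compound is measured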
GRK2 confirm 2 = human GRK2 inhibition confirmation, cherry pick 2; 360 tested, under 10 active; bead-bound GRK2, FAM-aptamer displacement, flow cytometry; shares compounds with GRK2 aptamer HTS; AID 504782; inhibition of aptamer binding, % at 10 µM;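 active = inhibition of aptamer binding above 40%, about triple the noise seen with nonglowing compounds, on plates passing quality control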;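 also: negative values mostly come from compounds that fluoresce themselves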
FAM quench CP2 = counter-screen for GRK2 binding hits: quenchers of fluorescent RNA aptamer. fluorescence response vs DMSO, % at 10 µM. carboxyfluorescein RNA aptamer beads, flow cytometry quenching; hits give low values. shares compounds with GRK2 aptamer HTS. 360 tested, under 10 active;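 active = response vs DMSO under 50%, meaning signal dropped by over half, treated as fluorescence quencher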;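 also: labelled aptamer on streptavidin beads without GRK2 as a quench counter-screen; 100% = bead fluorescence of DMSO wells and lower means quenching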
Starred values were filed as active, the others as inactive; . = not tested or not shown. Shown are actives, neighbours in structure and some others; about 1.2% of the full set was active somewhere.

SMILES	beta cell repl	Platelet DG rel	GRK2 aptamer HTS	NTR1 agonist	GRK2 CP1	FAM quench CP1	others
CCn1cc(S(=O)(=O)N2CCc3ccccc3C2)cn1	0.6	2.6	1.0	-0.3	.	.
COC(=O)Cc1ccc(NC(=O)c2ccc(NC(=O)c3ccco3)cc2)cc1	1.3	11.3	1.0	0.0	.	.
CCC(=O)c1ccc(OCC(=O)OC(C)C(=O)N2CCc3ccccc32)cc1 (configuration not stated)	1.8	0.5	0.0	0.0	.	.
O=c1c2ccccc2nnn1CSc1ccccc1	-2.8	-6.1	97.0*	1.3	.	.	GRK2 confirm 2=12.9;FAM quench CP2=100.0
NC(CO)C(O)c1ccc([N+](=O)[O-])cc1 (configuration not stated)	-1.5	-0.3	98.0*	-2.9	0.6	98.7
Cc1cccc(NC(=O)CCC(=O)N/N=C/c2ccc(O)cc2O)c1	-4.0	0.0	56.0*	-0.8	1.5	104.8
O=C1CCC(=O)N1CCC(c1ccc(F)cc1)c1ccco1 (configuration not stated)	-1.5	-6.0	1.0	0.0	.	.
CCOC(=O)c1c(NC(=O)C(C)OC(=O)c2ccc(NC(=O)CC#N)cc2)sc2c1CCCC2 (configuration not stated)	-6.4	9.8	0.0	9.1	.	.
CCn1c(=S)sc2c(=O)n(CC(=O)Nc3ccccc3C(F)(F)F)c(C)nc21	-2.7	1.5	59.0*	0.6	-11.8	97.5
Cc1c(NC(=O)COc2cccc(Br)c2)c(=O)n(-c2ccccc2)n1C	-2.3	-13.9	0.0	-3.0	.	.
COC(=O)C(Cc1ccccc1)NC(=O)CC(C)CC(=O)Nc1ccc(C)cc1 (configuration not stated)	-1.3	-1.0	46.0*	-1.2	1.1	99.8
CCC(=O)N1CCc2cc(S(=O)(=O)CCC(=O)NCc3cccs3)ccc21	2.2	-2.9	0.0	-5.1	.	.	GRK2 confirm 2=11.5;FAM quench CP2=99.0
COc1ccccc1/C=C/C(=O)Nc1cccc(S(=O)(=O)N2CCOCC2)c1	-0.8	.	0.0	1.0	.	.
Cc1cc([N+](=O)[O-])cnc1N1CCOCC1	-1.8	-5.2	88.0*	-0.9	1.4	115.5
CCC(C)NC(=O)c1c(N)n(/N=C/c2ccccn2)c2nc3ccccc3nc12 (configuration not stated)	-5.8	5.2	0.0	24.4	.	.
O=C(O)C[C@H]1c2cc(C(F)(F)F)ccc2S(=O)(=O)N1C1CCCC1	-3.4	-0.9	4.0	-0.9	.	.
Cc1cccn2c(=O)c3cc(C(=O)NC4CCCC4)c(=N)n(CCc4ccccc4)c3nc12	-6.3	-14.7	6.0	32.3	.	.
CCc1c(C(=O)NC2CCCC2)csc1C	0.0	1.1	97.0*	-0.4	-4.2	95.4
CCCC[C@H](CN[C@@H](CNC)[C@H](C)CC)NCCC12CCC(CC1)C2	-7.8	1.7	0.0	33.3	.	.
COc1cc(NC(=O)c2cc(-c3ccco3)on2)cc(OC)c1OC	-2.1	-29.2	0.0	0.8	.	.
CC(C)(C)c1ccc(C(=O)Nc2ccc(C(=O)NCc3cccnc3)cc2)cc1	-3.7	-26.8	1.0	1.8	.	.
OC(COc1ccc(C2C=CCC2)cc1)CN1CCCCC1 (configuration not stated)	-1.4	-2.9	62.0*	-0.7	-74.7	105.4
CC(=O)c1cccc(NC(=O)CN2C(=O)NC3(CCCCCCC3)C2=O)c1	0.9	13.2	100.0*	0.0	-30.9	99.2
CC(C)CNc1nc(N)c([N+](=O)[O-])c(NCC2CCCO2)n1 (configuration not stated)	2.5	-11.6	7.0	2.0	.	.
COc1ccc(CNC(=O)CCn2c(C)csc2=O)cc1	-0.4	.	2.0	1.3	.	.
CC12CCC3C(CCC4N(CCO)CCC34C)C1CCC2O (configuration not stated)	-1.5	-1.4	49.0*	0.6	-0.9	106.1
CC1=C(C(=O)Nc2cc(C(=O)N(C)Cc3ccccc3)ccc2C)SCCO1	3.5	16.7	2.0	-0.4	0.9	101.5
COc1ccc(Cc2c(O)nc(SC)n(C(C)=O)c2=O)cc1	-1.3	-2.2	100.0*	-1.6	-0.9	102.6
O=c1c(O)cccc2cc(O)c(O)c(O)c12	-4.2	1.9	100.0*	3.7	30.3	91.0
